MARV entry inh – blocks Marburg virus binding to or entry into cells; Potency, µM (highest dose often 37.8 µM), inactives show at the highest dose activity change, negative = inhibition, actives largely listed as inhibitors; Marburg virus pseudotyped entry inhibition, cell reporter; 1.8% of 300,000 active; calls by dose curve; tested in HEK293 cells; also: potency is read from the fitted curve at half-maximal effect; % is scaled to controls: 0 for no effect and ±100 for the full control effect
Pf growth 48h – inhibits P. falciparum growth in the first generation, 48 h; P. falciparum luciferase growth in erythrocytes, 48 h; Potency, µM (titrated, usually from 28.7 µM), for inactives: at the top dose activity change, negative = inhibition, most hits filed as inhibitors; 5.9% of 310,000 active; also: potency is read from the fitted curve at half-maximal effect; % is scaled to controls: 0 for no effect and ±100 for the full control effect
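Parasite viability was followed by luminescence of a genomically integrated firefly luciferase. Cultures held 0.1% parasitemia at 2% hematocrit (final), incubated under 5% CO2 at 37 C.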
Shiga toxin inh – blocks Shiga toxin action in Vero cells | Vero cells, Shiga toxin protein synthesis inhibition reporter | inhibition, % at 38.7 µM | 9.2% of 290,000 active; in the data active = inhibition mostly above about 28%, no sharp cut-off; inactive = mostly below about 43%; also: 0% is about no effect
Lassa entry inh – inhibitors of Lassa virus binding or cell entry | Lassa virus pseudotype entry inhibition, cell reporter | Potency, µM (doses to about 37.9 µM), for the others: top-dose activity change, negative = inhibition, most hits filed as inhibitors | 1.2% of 300,000 active; calls by dose curve; tested in HEK293 cells; also: potency is read from the fitted curve at half-maximal effect; % is scaled to controls: 0 for no effect and ±100 for the full control effect; nearly all actives have a fitted effect of over 50% in size
Cycloheximide cs – counter-screen for Shiga toxin inhibitors: cycloheximide protein synthesis inhibition; cell reporter, cycloheximide protein synthesis inhibition counterscreen; max response, %; 12% of 300,000 active; AID 2314; in the data active = max response mostly above about 13%, no sharp cut-off; inactive = mostly below about 14%; also: read at 38.3 µM for the half of the compounds with a filed dose; 0% is about no effect
Pf growth 96h – P. falciparum growth inhibition at 96 hour, primary screen for plastid delayed-death inhibitors | P. falciparum luciferase reporter growth, 96 h | Potency, µM (top dose mostly 28.7 µM), inactives show at the top dose activity change, negative = inhibition, hits mostly inhibitors | 6.9% of 320,000 active; also: potency is read from the fitted curve at half-maximal effect; % is scaled to controls: 0 for no effect and ±100 for the full control effect
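Luminescence readout: decreased luciferase signal marks inhibited growth of reporter-expressing P. falciparum in infected red cells (2% hematocrit, 0.05% parasitemia final), exposed to compound two generations (96 h, 37 C, 5% CO2).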
Numbers without * were called inactive; ? = inconclusive; · = not tested or not shown; [ ] = another dose, or the depositor's remark. Only some compounds are listed: those with a hit (about 19% of all), similar ones and a draw of the others. Unless noted, calls follow the shape of the dose curve; as a rule, active = well fitted inhibition curve with a large enough effect; inconclusive = small, poorly fitted or top-dose-only effect, or another doubt; inactive = no such curve, though single readings can be large or run the other way.

SMILES	MARV entry inh	Pf growth 48h	Shiga toxin inh	Lassa entry inh	Cycloheximide cs	Pf growth 96h
COc1ccc(C2=NN(C(=O)CSc3ncccn3)C(c3ccc(OC)cc3)C2)cc1 (stereo not drawn)	-31%	10µM*	12	?	11	?
COc1ccc(Br)c2oc(S)cc(=O)c12	0%	21%	-7	-4%	-4	14%
COC(=O)c1ccccc1NC(=O)c1sc(N)nc1C	-4%	-25%	13	-6%	7	7%
COc1ccc(N2CCN(c3ncnc4scc(-c5ccc(C)cc5)c34)CC2)cc1	?	?	-3	10µM*	-2	?
c1ccc(NC2=Nc3ccccc3CS2)cc1	15%	147%	99*	-2%	31*	108%[5.75 µM]
CCOC(=O)c1c(-c2cccs2)csc1NC(=O)CNCCN1CCOCC1	0%	?	-1	·	-5	12µM*
O=C(CCNC(=O)c1ccc(Br)cc1)Nc1ccccc1N1CCCCC1	?	?	·	17%	·	?
COc1cccc(C(=O)Nc2sc3c(c2C(=O)O)CCCC3)c1	11µM*	29%	104*	10µM*	37*	59%
COc1ccc(S(=O)(=O)N[C@@H](C)C(=O)OCC(=O)Nc2cc3oc4ccccc4c3cc2OC)cc1	?	51%	103*	22%	15*	82%
Cc1cc(C)c(NC(=O)COC(=O)CCc2ccc(S(=O)(=O)N3CCCCC3)cc2)c(C)c1	19%[46.1 µM]	-4%	-6	14%[46.1 µM]	-2	-11%
Cc1cccc(NC(=O)CS(=O)(=O)c2cn(C)c3ccccc23)c1	·	-5%	-3	·	-3	1%
COc1ccccc1CN(C)C(=O)CNC(=O)c1cccc(Cl)c1	?	13%[0.00184 µM]	3	25%[46.1 µM]	-1	-7%
O=C(CN1CCCN(Cc2ccc(F)cc2Cl)C1=O)NC1CCCCCC1	12%	·	18	6%	0	?
CCOC(=O)NC(=O)/C(C#N)=N\Nc1cccc(OC)c1	?	-12%	1	9%	-6	-66%[1.15 µM]
O=C(c1cc([N+](=O)[O-])cc([N+](=O)[O-])c1)N1CCCc2ccccc21	10µM*	?	-10	12%	-3	184%
COCCN(C(=O)CSc1nnc(C)n1-c1ccc(C)cc1)c1c(N)n(Cc2ccccc2)c(=O)[nH]c1=O	5%	-7%	·	8%	·	3%
CCN(CC)C(=O)c1cc(-c2ccc(Br)cc2)on1	?	179%	90*	-10%	47*	?
CSc1nsc(SCC(=O)Nc2ccc(F)cc2)n1	0%[46.1 µM]	66%	42	1%[46.1 µM]	9	20%
Clc1ccc(/C=N/Nc2ccccn2)cc1	0%[46.1 µM]	290%	108*	29%[46.1 µM]	53*	-17%
C=CCn1c(N)c(C(=O)OC(C)CC)c2nc3ccccc3nc21 (stereo not drawn)	2%	10µM*	-20	-24%	1	·
COc1ccc(C(=O)CN2CCCCC2)cc1	?	37%	32	?	28	17%
Cc1ccc(NC(=O)N2CCN(C)c3ncccc32)cc1C	?	·	·	-4%[46.1 µM]	·	·
COCC(=O)O[C@]1(CCN(C)CCCc2nc3ccccc3[nH]2)CCc2cc(F)ccc2[C@@H]1C(C)C	7.3µM*	1.5µM*	-11	5.2µM*	-5	2.4µM*
Cc1ccc(C(=O)O)cc1NC(=S)NCCc1ccccc1	·	5%	2	·	-2	?
CNC(=O)c1cc(S(=O)(=O)N(C)C)ccc1Cl	14%	-3%	-26	7%	8	·
SMILES	MARV entry inh	Pf growth 48h	Shiga toxin inh	Lassa entry inh	Cycloheximide cs	Pf growth 96h
O=C(Cc1ccc(Br)cc1)Nc1ncc([N+](=O)[O-])s1	·	-106%	96*	·	68*	-1%
COc1ccc(/C=C/C(=O)OC(C)C(=O)c2ccccc2)cc1OC (stereo not drawn)	1%	24%	·	?	·	9%
Nc1nonc1-n1nnc(C(=O)N/N=C/c2ccc(F)cc2)c1-c1ccc2c(c1)OCO2	-24%[46.1 µM]	0.12µM*	0	1%[46.1 µM]	-2	0.066µM*
Nc1cccc(C(=O)N/N=C/c2ccsc2)c1	?	102%	54*	8%	33*	65%
CCOC(=O)c1cnc(-n2nc(C)cc2C)nc1NCCc1ccccc1	?	4.1µM*	-3	-26%	7	-9%
Cc1ccc(-n2c(SCC(=O)NC3CCS(=O)(=O)C3)nc3ccccc3c2=O)cc1 (stereo not drawn)	-4%[46.1 µM]	56%	-3	13%	5	-14%
Cc1ccc(C(=O)N2CCC3(CC2)Oc2ccc(F)cc2C(=O)C32CC(c3cccnc3)=NO2)s1 (stereo not drawn)	·	9.3µM*	-6	·	-4	13µM*
CCOC(=O)C1=C(N)OC2=C(C(=O)CCC2)C12C(=O)N(CC(N)=O)c1ccccc12 (stereo not drawn)	12%	43%	-9	?	1	6.6µM*
COc1ccc(OC)c(NC(=O)CCNS(=O)(=O)c2cccs2)c1	3%	-6%	11	7%	-2	-3%
Cc1ccc(-n2nnc(-c3ccnc4ccccc34)n2)cc1	·	300%	59*	·	29*	95%
Cc1cc(N2CCOCC2)nc(SCc2c(Cl)cccc2Cl)n1	-24%	1%	-1	-21%	1	265%
CCOC(=O)C1=C(O)/C(=C/c2cn(CC(=O)N3CCCC3)c3ccccc23)SC1=Nc1ccccc1	?	4.7µM*	-2	-10%	1	3.3µM*
CCOc1ccc(Oc2c(/C=N/NC(=O)COc3ccccc3OC)c(C)nn2-c2ccccc2)cc1	?	?	-3	?	-2	5.2µM*
Fc1ccc2[nH]c3c(N4CCN(C5CCCCC5)CC4)ncnc3c2c1	1%	2.3µM*	-8	·	-6	0%
O=C(CCCSc1nc2ccccc2s1)NCc1ccco1	23%	·	81	22%	16*	?
COc1ccc(-c2nc(-c3cccnc3)no2)cc1	·	140%	59*	·	45*	258%
COc1ccc(OCCSc2nc(C)nc3ccccc23)cc1	?	?	31	?	43*	-17%
CC(Oc1ccc(Cl)cc1Cl)c1nc(-c2ccc(NC(=O)c3ccccn3)cc2)no1 (stereo not drawn)	?	145%	71*	?	28*	-25%
CC(=O)N1CCN(c2ncnc3ccccc23)CC1	10%[46.1 µM]	14%	-12	?	-2	-28%
Cc1n[nH]c(=S)n1/N=C/c1cccc(OCc2ccccc2)c1	?	2.6µM*	58*	14%[46.1 µM]	15	31%
CCCC(=O)N1N=C(c2ccccc2)CC1c1cn(C)c2ccccc12 (stereo not drawn)	?	?	42	24%	27*	?
O=C(Nc1ccccn1)c1cccc(S(=O)(=O)N2CCCCC2)c1	10%	-5%	33	1%	14	32%
CC(C)CCNC(=O)C(C)N(Cc1ccc(F)cc1)C(=O)c1ccc(CN2CCOCC2)o1 (stereo not drawn)	-18%[46.1 µM]	-15%	-1	24%	-2	19%
Cc1nc(N)nc(N)c1-c1ccc(Cl)c(Cl)c1	?	·	·	1µM*	·	·

Assay outcomes deposited in PubChem BioAssay by National Center for Advancing Translational Sciences (NCATS).
